Among the data in PubChem BioAssay (EPA / NIEHS) are outcome and AC50 values, retold here.

Calls of active or inactive are those of the source. Rule for the calls: active = hit-call score of the fitted dose curve at least 0.9, where 1 is the maximum; inactive = score below 0.9.

Common to all, as to settings: mRNA level, 48 h; actives raise or lower the signal
Read-out in assay [1]: Fatty acid synthase (Homo sapiens) (UniProt P49327)
Briefly: LTEA_HepaRG_FASN: Life Technologies and Expression Analysis (LTEA) Assay for Fatty Acid Synthase (FASN) using HepaRG (AID 2283448). The method in brief:
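Transcript-level assay: HepaRG liver cells are treated for 48 h across an eight-point range topping at 100 uM, and FASN mRNA, normalized to three housekeeping genes, is compared with DMSO controls in both directions.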

Read-out in assay [2]: Cyclin Dependent Kinase Inhibitor 1A (CDKN1A), CDKN1A (gene 1026)
The assay can be described thus: LTEA_HepaRG_CDKN1A: Life Technologies and Expression Analysis (LTEA) Assay for Cyclin Dependent Kinase Inhibitor 1A (CDKN1A) using HepaRG (AID 2283450). The method, boiled down:
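Read-out is CDKN1A mRNA by TaqMan qRT-PCR, normalized to three housekeeping genes and fitted in both directions against the DMSO baseline. Human HepaRG cells were treated 48 h with test chemicals up to 100 uM in half-log steps, 0.5% DMSO.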

Read-out in assay [3]: Cyclin D1 (CCND1), CCND1 (gene 595)
The assay can be described thus: LTEA_HepaRG_CCND1: Life Technologies and Expression Analysis (LTEA) Assay for Cyclin D1 (CCND1) using HepaRG (AID 2283451). The method, boiled down:
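HepaRG plated 48 h, medium switched to serum-free induction medium, chemicals added in duplicate (top 100 uM, half-log steps, 0.5% DMSO) for 48 h, cells lysed, RNA measured by TaqMan qRT-PCR.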

Read-out in assay [4]: catalase (CAT), CAT (gene 847)
Briefly: LTEA_HepaRG_CAT: Life Technologies and Expression Analysis (LTEA) Assay for catalase (CAT) using HepaRG (AID 2283452).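 For AC50: TaqMan qRT-PCR signal normalized to ACTB GAPDH and POLR2A housekeeping genes.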 The method, boiled down:
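Differentiated HepaRG cells in serum-free induction medium were dosed 48 h in duplicate, eight half-log concentrations from 100 uM in 0.5% DMSO. Transcript measured by TaqMan qRT-PCR, normalised to ACTB/GAPDH/POLR2A, fitted bidirectionally against DMSO.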

Read-out in assay [5]: flavin-containing dimethylaniline monooxygenases 3 (FMO3), FMO3 (gene 2328)
The assay can be described thus: LTEA_HepaRG_FMO3: Life Technologies and Expression Analysis (LTEA) Assay for flavin-containing dimethylaniline monooxygenases 3 (FMO3) using HepaRG (AID 2283453).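 For AC50: FMO3 transcript by TaqMan qRT-PCR normalized to ACTB GAPDH and POLR2A.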 The method, boiled down: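 HepaRG, 48 h exposure, 8-pt half-log series from 100 uM, 0.5% DMSO vehicle, duplicates; FMO3 transcript by Fluidigm TaqMan qRT-PCR, housekeeping-normalized; gain/loss fit vs DMSO.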

Read-out in assay [6]: Cytochrome P450 (CYP1A1), CYP1A1 (gene 1543)
The assay can be described thus: LTEA_HepaRG_CYP1A1: Life Technologies and Expression Analysis (LTEA) Assay for Cytochrome P450 (CYP1A1) using HepaRG (AID 2283454). The method in brief: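 HepaRG, 48 h post-plating switched to serum-free induction medium; 8-pt conc-response (top 100 uM, half-log, 0.5% DMSO), duplicates, 48 h. Lysis in RLT, TaqMan qRT-PCR for CYP1A1; gain or loss vs DMSO.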

Read-out in assay [7]: Forkhead box O1 (FOXO1), FOXO1 (gene 2308)
Briefly: LTEA_HepaRG_FOXO1: Life Technologies and Expression Analysis (LTEA) Assay for Forkhead box O1 (FOXO1) using HepaRG (AID 2283456). The method, boiled down: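 Differentiated human HepaRG cells in serum-free induction medium were exposed in duplicate for 48 h to eight half-log concentrations (top 100 uM, 0.5% DMSO). FOXO1 mRNA was measured by TaqMan qRT-PCR, normalised to ACTB, GAPDH and POLR2A, and fitted bidirectionally against DMSO.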

Read-out in assay [8]: Forkhead box O3 (FOXO3), FOXO3 (gene 2309)
The assay can be described thus: LTEA_HepaRG_FOXO3: Life Technologies and Expression Analysis (LTEA) Assay for Forkhead box O3 (FOXO3) using HepaRG (AID 2283459). The method in brief: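 Differentiated human HepaRG cells in serum-free induction medium were exposed in duplicate for 48 h to eight half-log concentrations up to 100 uM in 0.5% DMSO. FOXO3 mRNA was quantified by qRT-PCR, normalized to ACTB, GAPDH and POLR2A, with bidirectional fitting versus DMSO.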

Read-out in assay [9]: ABC Transporter (ABCB1), ABCB1 (gene 5243)
The assay can be described thus: LTEA_HepaRG_ABCB1: Life Technologies and Expression Analysis (LTEA) Assay for ABC Transporter (ABCB1) using HepaRG (AID 2283460). The method, boiled down: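 Differentiated human HepaRG cells, plated 48 h then switched to serum-free induction medium, were exposed in duplicate to eight half-log concentrations up to 100 uM in 0.5% DMSO for 48 h. ABCB1 mRNA was measured by TaqMan qRT-PCR, normalized to ACTB/GAPDH/POLR2A.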

Read-out in assay [10]: growth arrest and DNA damage 45 (GADD45B), GADD45B (gene 4616)
The assay can be described thus: LTEA_HepaRG_GADD45B: Life Technologies and Expression Analysis (LTEA) Assay for growth arrest and DNA damage 45 (GADD45B) using HepaRG (AID 2283461). The method, boiled down:
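HepaRG, ~100,000 cells/well, 48 h plating; serum-free induction medium; cpd 100 uM top, half-log x8, 0.5% DMSO, duplicate, 48 h; lysis in RLT, RNA isolation, qRT-PCR; norm ACTB/GAPDH/POLR2A; bidirectional fit vs DMSO.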

Read-out in assay [11]: ABC Transporter (ABCC3), ABCC3 (gene 8714)
Briefly: LTEA_HepaRG_ABCC3: Life Technologies and Expression Analysis (LTEA) Assay for ABC Transporter (ABCC3) using HepaRG (AID 2283462). The method, boiled down: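 Human HepaRG, 48 h dosing, 8-pt half-log series from 100 uM, 0.5% DMSO vehicle, duplicates. ABCC3 mRNA by TaqMan qRT-PCR, housekeeping-normalized; bidirectional curve fit vs DMSO.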

Read-out in assay [12]: ABC Transporter (ABCB11), ABCB11 (gene 8647)
Briefly: LTEA_HepaRG_ABCB11: Life Technologies and Expression Analysis (LTEA) Assay for ABC Transporter (ABCB11) using HepaRG (AID 2283463). The method, boiled down: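 Differentiated human HepaRG cells were exposed for 48 h in serum-free induction medium to eight half-log concentrations up to 100 uM in 0.5% DMSO. ABCB11 mRNA was quantified by qRT-PCR, normalized to ACTB, GAPDH and POLR2A, and fitted bidirectionally versus DMSO.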

Read-out in assay [13]: ABC Transporter (ABCC2), ABCC2 (gene 1244)
Briefly: LTEA_HepaRG_ABCC2: Life Technologies and Expression Analysis (LTEA) Assay for ABC Transporter (ABCC2) using HepaRG (AID 2283464). The method in brief: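 HepaRG, 48 h post-plating; serum-free induction medium; cpd 8-pt, 100 uM top, half-log, 0.5% DMSO, duplicate, 48 h. Readout: ABCC2 mRNA by qRT-PCR, norm. ACTB/GAPDH/POLR2A. Bidirectional fit vs DMSO baseline.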

Read-out in assay [14]: Broad substrate specificity ATP-binding cassette transporter ABCG2 (Homo sapiens) (UniProt Q9UNQ0)
Briefly: LTEA_HepaRG_ABCG2: Life Technologies and Expression Analysis (LTEA) Assay for ABC Transporter (ABCG2) using HepaRG (AID 2283465). The method, boiled down: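 Differentiated HepaRG cells in serum-free induction medium were exposed for 48 h, in duplicate, to eight half-log concentrations up to 100 uM in 0.5% DMSO. ABCG2 mRNA was measured by TaqMan qRT-PCR, normalized to ACTB, GAPDH and POLR2A, and fitted bidirectionally versus DMSO.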

Read-out in assay [15]: ATP-citrate lyase (ACLY), ACLY (gene 47)
Briefly: LTEA_HepaRG_ACLY: Life Technologies and Expression Analysis (LTEA) Assay for ATP-citrate lyase (ACLY) using HepaRG (AID 2283466). The method in brief:
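Differentiated human HepaRG cells in serum-free induction medium exposed 48 h, in duplicate, to eight half-log concentrations from 100 uM top in 0.5% DMSO; ACLY mRNA measured by qRT-PCR, normalized to ACTB, GAPDH, POLR2A, fitted bidirectionally versus DMSO.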

Read-out in assay [16]: Peroxisomal acyl-coenzyme A oxidase 1 (ACOX1) gene, ACOX1 (gene 51)
The assay can be described thus: LTEA_HepaRG_ACOX1: Life Technologies and Expression Analysis (LTEA) Assay for Peroxisomal acyl-coenzyme A oxidase 1 (ACOX1) gene using HepaRG (AID 2283467). The method, boiled down:
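Differentiated human HepaRG cells were exposed in duplicate for 48 h in serum-free induction medium to eight half-log concentrations up to 100 uM in 0.5% DMSO. ACOX1 mRNA was then quantified by TaqMan qRT-PCR, normalized to ACTB, GAPDH and POLR2A.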

Read-out in assay [17]: CFLAR gene, CFLAR (gene 8837)
The assay can be described thus: LTEA_HepaRG_CFLAR: Life Technologies and Expression Analysis (LTEA) Assay for CFLAR gene using HepaRG (AID 2283455). The method, boiled down: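 HepaRG cells were plated for 48 h, switched to serum-free induction medium, then exposed in duplicate for 48 h to 8 concentrations (top 100 uM, half-log steps, 0.5% DMSO). CFLAR mRNA was measured by qRT-PCR, normalized to ACTB, GAPDH and POLR2A.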

Read-out in assay [18]: growth arrest and DNA damage 45 (GADD45A), GADD45A (gene 1647)
Briefly: LTEA_HepaRG_GADD45A: Life Technologies and Expression Analysis (LTEA) Assay for growth arrest and DNA damage 45 (GADD45A) using HepaRG (AID 2283458). The method, boiled down: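 Human HepaRG liver cells are treated in duplicate for 48 h with chemicals in 0.5% DMSO, highest concentration 100 uM. Expression is read by qRT-PCR and analyzed in both directions against vehicle.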

Chain of Fatty acid synthase (Homo sapiens) (P49327 whole entry, looked up): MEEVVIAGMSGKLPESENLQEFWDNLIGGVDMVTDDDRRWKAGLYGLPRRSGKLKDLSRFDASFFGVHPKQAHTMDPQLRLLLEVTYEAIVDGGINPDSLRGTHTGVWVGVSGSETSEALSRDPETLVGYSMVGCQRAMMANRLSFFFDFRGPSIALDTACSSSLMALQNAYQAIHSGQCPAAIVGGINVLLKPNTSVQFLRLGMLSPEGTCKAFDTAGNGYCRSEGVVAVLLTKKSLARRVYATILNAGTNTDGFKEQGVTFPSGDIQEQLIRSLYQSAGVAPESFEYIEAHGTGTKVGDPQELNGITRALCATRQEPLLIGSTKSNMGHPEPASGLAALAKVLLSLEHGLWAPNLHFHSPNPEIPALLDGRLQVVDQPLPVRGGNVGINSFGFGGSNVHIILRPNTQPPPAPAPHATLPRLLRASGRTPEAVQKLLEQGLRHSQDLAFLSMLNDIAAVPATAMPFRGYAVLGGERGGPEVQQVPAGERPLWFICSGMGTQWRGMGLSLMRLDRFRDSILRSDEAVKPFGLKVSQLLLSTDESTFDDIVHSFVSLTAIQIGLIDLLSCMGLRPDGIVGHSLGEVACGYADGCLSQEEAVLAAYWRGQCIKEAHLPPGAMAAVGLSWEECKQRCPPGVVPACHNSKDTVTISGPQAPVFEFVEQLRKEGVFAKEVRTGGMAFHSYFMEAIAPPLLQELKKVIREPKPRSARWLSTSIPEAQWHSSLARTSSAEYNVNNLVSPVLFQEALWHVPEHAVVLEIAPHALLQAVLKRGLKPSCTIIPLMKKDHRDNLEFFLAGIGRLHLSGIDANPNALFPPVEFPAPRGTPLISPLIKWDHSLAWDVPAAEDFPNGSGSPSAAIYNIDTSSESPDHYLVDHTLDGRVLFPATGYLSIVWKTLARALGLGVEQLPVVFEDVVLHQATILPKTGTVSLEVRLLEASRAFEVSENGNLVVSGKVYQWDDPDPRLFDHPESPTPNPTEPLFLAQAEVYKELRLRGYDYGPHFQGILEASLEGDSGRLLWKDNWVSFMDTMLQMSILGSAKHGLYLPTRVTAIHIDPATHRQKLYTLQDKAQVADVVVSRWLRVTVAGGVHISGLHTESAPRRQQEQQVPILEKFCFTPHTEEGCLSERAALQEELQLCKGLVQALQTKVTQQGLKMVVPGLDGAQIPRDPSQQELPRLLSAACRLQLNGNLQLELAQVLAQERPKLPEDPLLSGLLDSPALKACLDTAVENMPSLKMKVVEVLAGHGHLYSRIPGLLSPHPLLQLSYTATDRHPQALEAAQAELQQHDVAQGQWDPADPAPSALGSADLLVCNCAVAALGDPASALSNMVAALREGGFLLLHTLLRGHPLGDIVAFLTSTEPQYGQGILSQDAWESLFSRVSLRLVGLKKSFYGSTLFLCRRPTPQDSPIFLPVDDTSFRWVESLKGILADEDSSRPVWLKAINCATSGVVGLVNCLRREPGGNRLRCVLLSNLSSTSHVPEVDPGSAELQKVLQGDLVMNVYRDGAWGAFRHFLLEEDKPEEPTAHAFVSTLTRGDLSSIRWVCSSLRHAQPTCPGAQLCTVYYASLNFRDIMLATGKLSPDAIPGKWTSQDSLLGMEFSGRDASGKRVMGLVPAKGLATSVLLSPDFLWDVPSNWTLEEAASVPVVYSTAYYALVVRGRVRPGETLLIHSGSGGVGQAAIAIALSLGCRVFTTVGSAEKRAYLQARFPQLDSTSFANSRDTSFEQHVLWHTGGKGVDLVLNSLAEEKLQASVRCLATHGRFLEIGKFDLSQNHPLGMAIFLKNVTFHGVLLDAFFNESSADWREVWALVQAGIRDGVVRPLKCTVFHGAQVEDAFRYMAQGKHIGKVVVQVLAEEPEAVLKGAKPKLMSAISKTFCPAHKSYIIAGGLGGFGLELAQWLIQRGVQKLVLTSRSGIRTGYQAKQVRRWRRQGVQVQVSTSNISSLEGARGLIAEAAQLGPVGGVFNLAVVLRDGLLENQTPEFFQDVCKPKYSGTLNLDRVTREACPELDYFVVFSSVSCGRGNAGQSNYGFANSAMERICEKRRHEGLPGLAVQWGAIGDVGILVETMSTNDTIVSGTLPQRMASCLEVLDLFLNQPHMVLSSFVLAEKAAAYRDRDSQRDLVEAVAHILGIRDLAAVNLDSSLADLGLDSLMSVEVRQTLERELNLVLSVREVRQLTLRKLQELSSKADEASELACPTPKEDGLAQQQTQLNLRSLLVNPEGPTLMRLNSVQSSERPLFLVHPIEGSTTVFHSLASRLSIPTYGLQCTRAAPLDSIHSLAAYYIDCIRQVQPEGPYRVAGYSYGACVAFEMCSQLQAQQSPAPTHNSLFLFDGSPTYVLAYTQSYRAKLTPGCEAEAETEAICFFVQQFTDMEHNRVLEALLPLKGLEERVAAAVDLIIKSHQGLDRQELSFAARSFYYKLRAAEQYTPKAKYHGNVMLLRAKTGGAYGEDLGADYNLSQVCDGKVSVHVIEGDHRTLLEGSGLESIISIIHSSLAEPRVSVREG
Chain of Broad substrate specificity ATP-binding cassette transporter ABCG2 (Homo sapiens) (Q9UNQ0 whole entry, looked up): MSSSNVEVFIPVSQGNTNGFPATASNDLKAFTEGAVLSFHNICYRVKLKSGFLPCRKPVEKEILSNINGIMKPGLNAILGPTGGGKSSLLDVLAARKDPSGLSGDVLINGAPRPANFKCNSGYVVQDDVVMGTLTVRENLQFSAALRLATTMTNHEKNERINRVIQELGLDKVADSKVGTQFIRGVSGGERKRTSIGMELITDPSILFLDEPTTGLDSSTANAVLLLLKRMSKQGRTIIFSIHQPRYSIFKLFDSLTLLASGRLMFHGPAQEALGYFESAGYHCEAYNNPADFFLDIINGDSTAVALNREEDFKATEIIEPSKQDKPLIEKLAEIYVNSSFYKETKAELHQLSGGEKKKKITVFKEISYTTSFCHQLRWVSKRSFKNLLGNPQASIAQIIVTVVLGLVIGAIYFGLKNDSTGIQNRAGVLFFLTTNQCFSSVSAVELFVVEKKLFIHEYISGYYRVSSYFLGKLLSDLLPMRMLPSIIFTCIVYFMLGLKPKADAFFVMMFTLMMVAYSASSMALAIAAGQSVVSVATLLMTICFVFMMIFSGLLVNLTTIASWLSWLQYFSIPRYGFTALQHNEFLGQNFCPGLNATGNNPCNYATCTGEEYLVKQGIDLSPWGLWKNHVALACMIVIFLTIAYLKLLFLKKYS

Broadly, the AC50 is the midpoint of the concentration-response curve, whichever way the signal moves. In the case of `COP(=O)(OC)OC(Br)C(Cl)(Cl)Br` (configuration not stated), the call in [1], in assay [2], in [3], in assay [4], in [5] and in [7] was inactive. Moreover, the compound was called inactive in assay [8], in assay [9], in assay [10], in [11], in assay [12] and in [13]. Further, the call in assay [14], in assay [15] and in assay [16] was inactive. The AC50 in assay [6] is 50 µM (active).
`N#CSCSC#N`: the AC50 in assay [1] is 64.6 µM (active); in assay [4], 74.9 µM (active); in assay [5], 83.2 µM (active); in assay [6], 50 µM (active); in assay [17] it was 75.2 µM (active); in [7] it was 80.6 µM (active). The AC50 in assay [8] was 84.9 µM (active); in assay [10], 50 µM (active); in assay [12], 50 µM (active). The outcome in [2], in assay [3], in assay [18], in [9], in [11] and in assay [13] was inactive. For the same compound, the compound was called inactive in assay [14], in assay [15] and in [16].
Take `CCCCN(CC)c1c([N+](=O)[O-])cc(C(F)(F)F)cc1[N+](=O)[O-]`: the outcome in [1], in assay [2], in assay [3], in assay [4], in assay [5] and in [17] was inactive. Moreover, the call in assay [7], in assay [18], in assay [8], in assay [9], in [10] and in assay [11] was inactive. Besides, the outcome in assay [12], in assay [13], in assay [14], in [15] and in assay [16] was inactive. The concentration at half-maximal activity (AC50) in assay [6] was 35.4 µM (active).
`CC1=NNC(=O)N(/N=C/c2cccnc2)C1`: the figures for the AC50 in [1] and in [6] were 13.4 µM (active) and 27.5 µM (active), respectively. In addition, the outcome in assay [2], in assay [3], in [4], in assay [5], in assay [17] and in assay [7] was inactive. For the same compound, the compound was called inactive in [18], in assay [8], in assay [9], in assay [10], in assay [11] and in [12]. Further, the call in [13], in [14], in [15] and in [16] was inactive.
`Cc1nn(-c2cc(NS(C)(=O)=O)c(Cl)cc2Cl)c(=O)n1C(F)F`: the outcome in assay [1], in assay [2], in assay [3], in [4], in assay [5] and in [17] was inactive. Also, the call in assay [7], in assay [18], in [8], in assay [10], in [11] and in assay [14] was inactive. Besides, the call in [15] and in assay [16] was inactive. For the same compound, the AC50 in [6] is 50 µM (active); in [9], 8.21 µM (active); in assay [13], 13.6 µM (active).
